± gives the standard deviation.
Test system: EfPiwi piRISC loaded with piRNA #1 (26 nt)
Assay: pre-steady-state target cleavage rate (min^-1); auxiliary factor: 500 nM Ephydatia muelleri Gtsf1; guide: piRNA #1 5'p-UGAGGUAGUAGGUUGUAUAGUAUCCA; MIWI and MILI are mouse PIWI proteins and EfPiwi is from a freshwater sponge; tags in brackets are library labels; higher = faster piRNA-guided slicing of the target
Procedure, shortened: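 Cleave-'n-Seq: a transcribed, DNA-blocked target RNA library (0.1 nM) was mixed with 1 nM active affinity-purified piRISC carrying one synthetic guide, with or without 500 nM GTSF1 partner protein, in HEPES–potassium acetate buffer at 33 °C for 0–8 or 0–960 min. Uncleaved targets were sequenced and normalised to depth and to weakly complementary targets. Three trials were pooled, and k3 was capped at 0.0001 min^-1. The pre-steady-state cleavage rate came from a burst-and-steady-state fit.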

| Sequence | pre-steady-state target cleavage rate |
| --- | --- |
| GGAGUGGAUUCUAUACAACCUAGUACCUCA | 0.00168 ± 0.0013 |
| GGAGUGGAUACUAUACAACCUACCACCUCA | 0.00271 ± 0.0014 |
| GGAGUGGAUACUAUACAUGGAUGAUGGAGA [g14:g26:cont:t1A] | < 0.0001 |
| GGAGUGGAUAACUAUACAACCUACUACCUCA | 0.0101 ± 0.0044 |
| GGAGUGCAUACUAUACAACCUACUACCUGA | 0.00576 ± 0.0029 |
| GGAGUGAGAUACUAUACAACCUACUACCUCA | 0.0362 ± 0.015 |
| GGAGACGAUACUAUACAACCUACAACCACA | 0.00436 ± 0.0022 |
| GGAGACGAUCUAUACAACCUACUACCUCA | 0.0198 ± 0.01 |
| GGAGACCUUACUAUACAACCUACUACGUGA | 0.00535 ± 0.0036 |
| GGAGACCUAACAUAUACAACCUACUACCUCA | 0.0546 ± 0.02 |
| GGAGACGAUACUAUUCAACCUACUACCUCA | 0.00923 ± 0.0038 |
| GGAGUGGAUACUAUACAUGGUACUACCUCA | 0.00303 ± 0.0028 |
| GGAGACCAUACUAUUCAACCUACUAGCUCA | 0.00459 ± 0.0044 |
| GGAGACCUAUCUAUACAACCUAUUACCUCA | 0.00466 ± 0.0039 |
| GGAGAGGAUACUAUACAACCUACUAGCCUCA | 0.00421 ± 0.0018 |
| GGAGACGAUUCUAUACAACCUACUACCUGA | 0.00463 ± 0.0026 |
| GGAGUCGAUACUAUACUACCUACUACCUCA | 0.00591 ± 0.0029 |
| GGAGACCUAACUAUACAACCUACUACCUA | 0.0706 ± 0.025 |
| GGAGACCAUACUUUACAACCUAGUACCUCA | 0.00535 ± 0.0043 |
| GGAGACGAUACUAUACAACCUUCUACCUCA | 0.00729 ± 0.0029 |

| Sequence | pre-steady-state target cleavage rate |
| --- | --- |
| GGAGACAAUACUAUACAACCUACUACCUCA | 0.0606 ± 0.023 |
| GGAGACGAUACUAUACAACAUACUACCUCA | 0.00522 ± 0.0024 |
| GGAGACGAUACUAUCACAACCUACUACCUCA | 0.0153 ± 0.0062 |
| GGAGUGGAUACUAUACAACCUACUACUUCA | 0.104 ± 0.042 |
| GGAGACCAUACUAUACAACCUACUAGGAGA [g6:g23:cont:t1A] | 0.00788 ± 0.0042 |
| GGAGACCUAACUAUACAACCUAAUACCUCA | 0.00511 ± 0.0036 |
| GGAGAGGUUACUAUACAACCUACUACCUCA | 0.0625 ± 0.025 |
| GGAGACCUAUCGAUACAACCUACUACCUCA | 0.0102 ± 0.0056 |
| GGAGUGGUUACUAUACAACGUACUACCUCA | 0.00485 ± 0.0014 |
| GGAGACGAUUCUAUACAACCUACUACCACA | 0.00382 ± 0.0024 |
| GGAGACCUUACUUUACAUCCUACUACCUCA | 0.00417 ± 0.0035 |
| GGAGACCUUACAAUACAACCUACUACCUCA | 0.0117 ± 0.0048 |
| GGAGACGAUACUAUUCAUCCUACUACCUCA | 0.00763 ± 0.0036 |
| GGAGACCUAUGUAUACAACCUACUACCUCA [g2:g19:cont:t1A] | 0.00649 ± 0.0034 |
| GGAGAGGUUACAAUACAACCUACUACCUCA | 0.00504 ± 0.0035 |
| GGAGUGGAAACUAUACAACCUUCUACCUCA | 0.00484 ± 0.0029 |
| GGAGAGGAUACUUUACAACCUUCUACCUCA | 0.0032 ± 0.0028 |
| GGAGACCUAACUAUACAACGUACUACCACA | 0.0055 ± 0.0049 |
| GGAGACGAUACUAUACAACCUAGAUCCUCA | 0.00272 ± 0.0017 |

— the supplement of paper PMC10338343
